Results on 14 compounds are retold here after PubChem BioAssay (NCI).

What all share (assay): NCI-60 one-dose screen, 48 h (100 = growth as untreated, 0 = no growth, -100 = all killed)
Experiment [1] relates to DU-145 prostate. Conditions: 10 µM unless noted.
The test system of experiment [2] is K-562 leukemia. Particulars: 10 µM unless noted.
The test system of experiment [3] is MALME-3M melanoma. Conditions: 10 µM unless noted.
Experiment [4] has as its system MDA-MB-231 breast. Conditions: 10 µM unless noted.
Experiment [5] relates to RXF 393 renal. Conditions: 10 µM unless noted.
The test system of experiment [6] is SF-268 CNS. Conditions: 10 µM unless noted.
Experiment [7] relates to SF-295 CNS. Particulars: 10 µM unless noted.
Experiment [8] deals with SF-539 CNS. Conditions: 10 µM unless noted.
In experiment [9] the test system is UACC-257 melanoma. Conditions: 10 µM.
Experiment [10] has as its system M14 melanoma. Conditions: 10 µM unless noted.

About 83,000 compounds went through this panel and 20% of them were active in at least one assay; those are over-represented in the sample as a whole.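 Single-concentration screen, 48 h exposure, 96-well plates. Endpoint: percent growth. Below 10 = active.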 A number with no mark means an inactive call. Activity calls are given as the source filed them.

In the case of `COc1cc2nc(SCc3cc(OC)c(OC)c(OC)c3)n(Cc3ccccc3)c(=O)c2cc1OC`, the growth was 49.8% in experiment [1]; 10.2% in [2]; 21.9% in experiment [3]; 36% in experiment [4]; 4.55% (active) in experiment [5]; 37.9% in [6]. Further, the growth in experiment [7] was 19.7%; in [8], -6.22% (active); in experiment [9] it was 63.3%; in [10] it was 14.9%.
On to `O=C(Nc1ccc(Br)c(Cl)c1)c1cc(F)ccc1O`, for which the growth in [1] was 23.5%; in experiment [2], 9.59% (active); in experiment [3] it was -22.8% (active); in experiment [4], -20% (active); in experiment [5], -5.62% (active); in [6], 19.1%. Besides, the growth in experiment [7] was -53.1% (active); in experiment [8] it was 5.17% (active); in [9], -23.5% (active); in [10] it was -14.3% (active).
For the compound `CCCCNC(=O)NS(=O)(=O)c1ccc(N2N=C(c3ccc(C)cc3C)CC2c2ccc(OC)cc2)cc1` (stereo not given), the growth in [1] is 92.4%; in [2], 58.9%; in experiment [3], 108%; in experiment [4], 85.4%; in [5] it was 82.6%; in experiment [6], 84.8%. Also, the growth in [7] was 41.6%; in experiment [8], 69.7%; in [9] it was 72.5%; in [10] it was 42.7%.
Take `CCCCCc1c(C)[nH]c(/C=c2\[nH]/c(=C3/C=c4ccccc4=N3)cc2OC)c1C`: the growth in experiment [1] was 5.25% (active); in experiment [2], -9.81% (active); in [3], -65% (active); in experiment [4], -80.5% (active); in experiment [5], -46.7% (active); in experiment [6], -38.3% (active). Further, the growth in experiment [7] is -60.2% (active); in experiment [8], -67.1% (active); in experiment [9], -42.4% (active); in experiment [10] it was -81.6% (active).
Turning to `O=C1CCCCN1CCCCC#Cc1ccccc1C#Cc1ccc([N+](=O)[O-])cc1`, the growth in [1] is 71.1%; in experiment [2], 33.9%; in [3], 55.7%; in experiment [4] it was 59.3%; in experiment [5], 23.5%; in experiment [6] it was 40.3%. In addition, the growth in experiment [7] is 75.9%; in experiment [8], 37.6%; in experiment [10], 59.5%.
As to `COc1ccc(/C(=N\O)c2cc(OC)c(OC)c(OC)c2)c(OC)c1N`, the growth in [1] was 15.3%; in experiment [2], 7.11% (active); in [3], 48.9%; in experiment [4], 36.9%; in experiment [5], 16.8%; in experiment [6], 42.1%. Besides, the growth in experiment [7] was -9.97% (active); in experiment [8], -35.2% (active); in [10], 7.17% (active).
As to `Cc1cc(NC(=O)COC(=O)c2sc3cc(F)ccc3c2Cl)no1`, the growth in [1] was 116%; in experiment [2] it was 111%; in experiment [3] it was 100%; in [4], 98.6%; in [5], 32.6%; in experiment [6], 120%. Also, the growth in experiment [7] was 112%; in experiment [8], 105%; in experiment [10], 102%.
Turning to `CC(=O)/C=C/c1cc2cc(Cl)ccc2[nH]c1=O`, the growth in [1] is 69.8%; in experiment [2] it was 50.5%; in [3], 97.2%; in experiment [4], 84%; in experiment [5], 79.1%; in experiment [6], 81.2%. Further, the values for the growth in experiment [7], in experiment [8] and in experiment [10] were 96.9%, 85.4% and 91.2%, respectively.
Take `CC/C=C\C[C@H]1C/C=C2/C(=O)C(Cl)=C[C@@H]2C/C=C\CCCC(=O)O1`: the growth in experiment [1] was -91% (active); in experiment [2], -11.6% (active); in [3], -42.6% (active); in experiment [4] it was -13% (active); in experiment [5] it was -90.1% (active); in experiment [6], -55.4% (active). Moreover, the growth in [7] is -63% (active); in [8], -72.6% (active); in [10], -47.1% (active).
Turning to `COc1cc(-c2csc(NC(=O)c3cc(C(F)(F)F)cc(C(F)(F)F)c3)n2)cc(OC)c1OC`, the growth was 35% in experiment [1]; 14.4% in experiment [2]; 3.36% (active) in experiment [3]; 41.1% in experiment [4]; 56.7% in experiment [5]; 35.4% in experiment [6]. Besides, the figures for the growth in experiment [7], in experiment [8] and in experiment [10] were 33.9%, 56% and 32.3%, respectively.
Consider `O=C1CCC/C=C\C[C@H]2C=CC(=O)/C2=C/C[C@H](C/C=C\CC(F)(F)F)O1`, for which the growth in experiment [1] was -3.69% (active); in experiment [2], 3.68% (active); in [3], -12% (active); in experiment [4] it was 17.7%; in experiment [5] it was -85.4% (active); in [6], -1.48% (active). For the same compound, the growth is -19.7% (active) in experiment [7], -40.1% (active) in [8] and -15.2% (active) in experiment [10].
Regarding `CN1CCN(CCCOc2ccc3nc(Nc4ccc(C(F)(F)F)c(Cl)c4)ccc3c2)CC1`, the growth in experiment [1] was 20.1%; in experiment [2], -47.2% (active); in [3] it was -47.1% (active); in [4] it was -53.3% (active); in experiment [5], 6.61% (active); in experiment [6] it was 11.5%. The growth in experiment [7] is -52.8% (active); in experiment [8], -49% (active); in experiment [10] it was -19.8% (active).
In the case of `ClC1=C(Cl)C(Cl)=C(Cl)C1=Cc1ccc(Cl)cc1Cl`, the growth in experiment [1] is -5.47% (active); in experiment [2], 0.397% (active); in experiment [3], -30.8% (active); in experiment [4] it was -10.8% (active); in experiment [5] it was -94.8% (active); in [6], -43.4% (active). Besides, the growth in [7] was -16.6% (active); in experiment [8], -30% (active); in [10] it was -30.1% (active).
In the case of `CC1CCc2c(sc(NC(=O)CSc3nnc4ccccn34)c2C(N)=O)C1` (stereo not given), the growth was 144% in experiment [1]; 117% in experiment [2]; 181% in experiment [3]; 102% in [4]; 1.36% (active) in experiment [5]; 109% in experiment [6]. Moreover, the growth in experiment [7] was 93.6%; in experiment [8], 137%; in experiment [10] it was 117%.
